Measurements published in PubChem BioAssay (EPA / NIEHS).
The source made the active and inactive calls. How the source made its calls: active means hit-call score of the fitted dose curve at least 0.9, where 1 is the maximum; inactive means score below 0.9.

Key:
[1] = CEETOX_H295R_OHPROG: CeeTox H295R High-throughput Steroidogenesis Assay for OH-Progesterone (OHPROG) (AID 2283435); details: actives raise or lower the signal;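 on AC50: human adrenal H295R cells primed 48 h with 10 µM forskolin; 17alpha-hydroxyprogesterone secreted into medium measured by HPLC-MS/MS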
Outline: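 Secreted 17alpha-hydroxyprogesterone is read by tandem MS from media of forskolin-primed H295R cells dosed with chemical for 48 h. Activity is fitted in both directions against DMSO baseline; cytotoxic concentrations are re-tested diluted.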

[2] = CEETOX_H295R_CORTIC: CeeTox H295R High-throughput Steroidogenesis Assay for Corticosterone (CORTIC) (AID 2283437); details: actives raise or lower the signal;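 further: corticosterone secreted into medium quantified by mass spectrometry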;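 on AC50: human H295R adrenal cells prestimulated with forskolin before chemical exposure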
Outline: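 H295R adrenal cells prestimulated 48 hours with 10 uM forskolin, then exposed 48 hours to chemical in 0.1% DMSO. Corticosterone in medium measured by HPLC-MS/MS after MTBE extraction; MTT viability in the same wells; bidirectional fit versus DMSO.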

[3] = CEETOX_H295R_CORTISOL: CeeTox H295R High-throughput Steroidogenesis Assay for Cortisol (AID 2283438); details: actives raise or lower the signal
Outline: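 Human adrenocortical H295R cells (passage ≤10) received test chemicals for 48 h after forskolin priming. Secreted cortisol was measured by LC-MS/MS.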

[4] = CEETOX_H295R_DOC: CeeTox H295R High-throughput Steroidogenesis Assay for DOC (AID 2283439); details: actives raise or lower the signal
Outline: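 Secreted DOC was quantified from H295R media by HPLC-MS/MS after 48 h chemical exposure following 48 h forskolin (10 uM) prestimulation. Values were fitted in both directions relative to DMSO, the negative control and baseline.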

[5] = CEETOX_H295R_PROG: CeeTox H295R High-throughput Steroidogenesis Assay for Progesterone (PROG) (AID 2283442); details: actives raise or lower the signal;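 on AC50: human H295R adrenal cells primed with 10 µM forskolin before dosing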
Outline: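 Progesterone secreted by human H295R cells was measured by LC-MS/MS following 48 h chemical exposure at 0.1% DMSO, preceded by 48 h forskolin (10 uM) stimulation. Same-well MTT viability; cytotoxic concentrations diluted 10- or 100-fold and retested.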

[6] = read-out: Tumor necrosis factor receptor superfamily member 6 (Homo sapiens) (UniProt P25445); assay: LTEA_HepaRG_FAS: Life Technologies and Expression Analysis (LTEA) Assay for Fas cell surface death receptor (FAS) using HepaRG (AID 2283447); details: mRNA level, 48 h; actives raise or lower the signal
Outline: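 Differentiated HepaRG cells in serum-free induction medium were exposed 48 h to 8 half-log concentrations up to 100 uM in 0.5% DMSO, in duplicate. FAS mRNA was measured by qRT-PCR normalised to ACTB, GAPDH and POLR2A; bidirectional fit versus DMSO.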

[7] = read-out: Fatty acid synthase (Homo sapiens) (UniProt P49327); assay: LTEA_HepaRG_FASN: Life Technologies and Expression Analysis (LTEA) Assay for Fatty Acid Synthase (FASN) using HepaRG (AID 2283448); details: mRNA level, 48 h; actives raise or lower the signal
Outline: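 Transcript-level assay: HepaRG liver cells are treated for 48 h across an eight-point range topping at 100 uM, and FASN mRNA, normalized to three housekeeping genes, is compared with DMSO controls in both directions.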

[8] = read-out: Cyclin D2 (CCND2), CCND2 (gene 894); assay: LTEA_HepaRG_CCND2: Life Technologies and Expression Analysis (LTEA) Assay for Cyclin D2 (CCND2) using HepaRG (AID 2283449); details: mRNA level, 48 h; actives raise or lower the signal;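 further: CCND2 transcript measured by TaqMan qRT-PCR and normalised to three housekeeping genes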
Outline: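 Chemicals in 0.5% DMSO, eight half-log concentrations from 100 uM top, were applied in duplicate for 48 h to human HepaRG cells in serum-free induction medium. CCND2 mRNA by TaqMan qRT-PCR, normalised to ACTB/GAPDH/POLR2A; bidirectional fit versus DMSO.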

[9] = read-out: Cyclin Dependent Kinase Inhibitor 1A (CDKN1A), CDKN1A (gene 1026); assay: LTEA_HepaRG_CDKN1A: Life Technologies and Expression Analysis (LTEA) Assay for Cyclin Dependent Kinase Inhibitor 1A (CDKN1A) using HepaRG (AID 2283450); details: mRNA level, 48 h; actives raise or lower the signal
Outline: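 Expression quantified by Fluidigm qRT-PCR with ACTB, GAPDH and POLR2A normalization, fitted bidirectionally against 0.5% DMSO. Cells: HepaRG, plated 48 h then treated 48 h in serum-free induction medium, top concentration 100 uM with half-log dilutions.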

[10] = read-out: Cyclin D1 (CCND1), CCND1 (gene 595); assay: LTEA_HepaRG_CCND1: Life Technologies and Expression Analysis (LTEA) Assay for Cyclin D1 (CCND1) using HepaRG (AID 2283451); details: mRNA level, 48 h; actives raise or lower the signal
Outline: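 Expression of CCND1 was quantified by qRT-PCR on Fluidigm arrays using ACTB, GAPDH and POLR2A as reference genes. HepaRG cultures, plated 48 h beforehand, were dosed for 48 h at up to 100 uM (half-log, 8 points) in 0.5% DMSO.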

[11] = read-out: flavin-containing dimethylaniline monooxygenases 3 (FMO3), FMO3 (gene 2328); assay: LTEA_HepaRG_FMO3: Life Technologies and Expression Analysis (LTEA) Assay for flavin-containing dimethylaniline monooxygenases 3 (FMO3) using HepaRG (AID 2283453); details: mRNA level, 48 h; actives raise or lower the signal
Outline: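 HepaRG, 48 h exposure, 8-pt half-log series from 100 uM, 0.5% DMSO vehicle, duplicates; FMO3 transcript by Fluidigm TaqMan qRT-PCR, housekeeping-normalized; gain/loss fit vs DMSO.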

[12] = read-out: Cytochrome P450 (CYP1A1), CYP1A1 (gene 1543); assay: LTEA_HepaRG_CYP1A1: Life Technologies and Expression Analysis (LTEA) Assay for Cytochrome P450 (CYP1A1) using HepaRG (AID 2283454); details: mRNA level, 48 h; actives raise or lower the signal
Outline: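 CYP1A1 transcript levels measured by Fluidigm qRT-PCR against three housekeeping genes, 48 h after chemical dosing of human HepaRG cells (highest concentration 100 uM, half-log steps, 0.5% DMSO vehicle). Gain or loss of signal fitted relative to DMSO.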

[13] = read-out: CFLAR gene, CFLAR (gene 8837); assay: LTEA_HepaRG_CFLAR: Life Technologies and Expression Analysis (LTEA) Assay for CFLAR gene using HepaRG (AID 2283455); details: mRNA level, 48 h; actives raise or lower the signal
Outline: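 Differentiated HepaRG cells in serum-free induction medium were exposed 48 h in duplicate to eight half-log concentrations up to 100 uM in 0.5% DMSO; mRNA measured by TaqMan qRT-PCR, normalized to ACTB, GAPDH, POLR2A; bidirectional fitting versus DMSO.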

[14] = read-out: Forkhead box O1 (FOXO1), FOXO1 (gene 2308); assay: LTEA_HepaRG_FOXO1: Life Technologies and Expression Analysis (LTEA) Assay for Forkhead box O1 (FOXO1) using HepaRG (AID 2283456); details: mRNA level, 48 h; actives raise or lower the signal
Outline: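 Differentiated HepaRG cells, in serum-free induction medium with 0.5% DMSO, exposed 48 h in duplicate to 8-point half-log series from 100 uM. FOXO1 mRNA measured by TaqMan qRT-PCR, normalized to ACTB, GAPDH, POLR2A; bidirectional fit versus DMSO.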

[15] = read-out: Forkhead box O3 (FOXO3), FOXO3 (gene 2309); assay: LTEA_HepaRG_FOXO3: Life Technologies and Expression Analysis (LTEA) Assay for Forkhead box O3 (FOXO3) using HepaRG (AID 2283459); details: mRNA level, 48 h; actives raise or lower the signal
Outline: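 Differentiated human HepaRG cells, 48 h post-plating, exposed in duplicate for 48 h in serum-free induction medium; 8-point half-log series from 100 uM in 0.5% DMSO. FOXO3 mRNA by TaqMan qRT-PCR, normalized to ACTB/GAPDH/POLR2A; bidirectional fit versus DMSO.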

[16] = read-out: ABC Transporter (ABCB1), ABCB1 (gene 5243); assay: LTEA_HepaRG_ABCB1: Life Technologies and Expression Analysis (LTEA) Assay for ABC Transporter (ABCB1) using HepaRG (AID 2283460); details: mRNA level, 48 h; actives raise or lower the signal
Outline: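 HepaRG cells exposed in duplicate for 48 h in serum-free induction medium to eight half-log concentrations up to 100 uM in 0.5% DMSO. ABCB1 mRNA quantified by qRT-PCR, normalised to ACTB, GAPDH and POLR2A; fitted bidirectionally versus DMSO.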

[17] = read-out: growth arrest and DNA damage 45 (GADD45B), GADD45B (gene 4616); assay: LTEA_HepaRG_GADD45B: Life Technologies and Expression Analysis (LTEA) Assay for growth arrest and DNA damage 45 (GADD45B) using HepaRG (AID 2283461); details: mRNA level, 48 h; actives raise or lower the signal
Outline: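 Transcript level quantified by Fluidigm TaqMan qRT-PCR with three housekeeping genes for normalization, analyzed for up- or down-regulation against 0.5% DMSO. HepaRG cultures dosed 48 h at eight half-log concentrations up to 100 uM, duplicates.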

[18] = CEETOX_H295R_ESTRONE: CeeTox H295R High-throughput Steroidogenesis Assay for Estrone (AID 2283441); details: actives raise or lower the signal;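 further: estrone secreted into medium measured by LC-MS/MS after dansyl derivatization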;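 on AC50: human adrenal H295R cells prestimulated with forskolin for two days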
Outline: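 H295R cells; 48 h forskolin (10 uM) prestimulation; 48 h compound exposure, 0.1% DMSO final. Medium estrone: MTBE extraction, dansyl derivatization, HPLC-MS/MS. Bidirectional fit vs DMSO.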

[19] = CEETOX_H295R_ANDR: CeeTox H295R High-throughput Steroidogenesis Assay for Androstenedione (ANDR) (AID 2283436); details: actives raise or lower the signal
Outline: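 H295R cells, following OECD 456 with minor changes, exposed to chemicals for 48 h. Androstenedione in the medium was quantified by HPLC-MS/MS after MTBE extraction. Fitting was bidirectional versus DMSO; chemicals were diluted until MTT viability was ≥70%.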

[20] = CEETOX_H295R_TESTO: CeeTox H295R High-throughput Steroidogenesis Assay for Testosterone (TESTO) (AID 2283457); details: actives raise or lower the signal;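 on AC50: cells exposed to chemicals for 48 h before medium collection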
Outline: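 Testosterone secreted into the medium over 48 h by H295R cells (maximum passage 10) was quantified by LC-MS/MS after MTBE extraction. Fitted in both directions against DMSO, with concentrations diluted until MTT viability was ≥70%.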

Measured: AC50

Chain of Fatty acid synthase (Homo sapiens) (P49327 whole entry, looked up): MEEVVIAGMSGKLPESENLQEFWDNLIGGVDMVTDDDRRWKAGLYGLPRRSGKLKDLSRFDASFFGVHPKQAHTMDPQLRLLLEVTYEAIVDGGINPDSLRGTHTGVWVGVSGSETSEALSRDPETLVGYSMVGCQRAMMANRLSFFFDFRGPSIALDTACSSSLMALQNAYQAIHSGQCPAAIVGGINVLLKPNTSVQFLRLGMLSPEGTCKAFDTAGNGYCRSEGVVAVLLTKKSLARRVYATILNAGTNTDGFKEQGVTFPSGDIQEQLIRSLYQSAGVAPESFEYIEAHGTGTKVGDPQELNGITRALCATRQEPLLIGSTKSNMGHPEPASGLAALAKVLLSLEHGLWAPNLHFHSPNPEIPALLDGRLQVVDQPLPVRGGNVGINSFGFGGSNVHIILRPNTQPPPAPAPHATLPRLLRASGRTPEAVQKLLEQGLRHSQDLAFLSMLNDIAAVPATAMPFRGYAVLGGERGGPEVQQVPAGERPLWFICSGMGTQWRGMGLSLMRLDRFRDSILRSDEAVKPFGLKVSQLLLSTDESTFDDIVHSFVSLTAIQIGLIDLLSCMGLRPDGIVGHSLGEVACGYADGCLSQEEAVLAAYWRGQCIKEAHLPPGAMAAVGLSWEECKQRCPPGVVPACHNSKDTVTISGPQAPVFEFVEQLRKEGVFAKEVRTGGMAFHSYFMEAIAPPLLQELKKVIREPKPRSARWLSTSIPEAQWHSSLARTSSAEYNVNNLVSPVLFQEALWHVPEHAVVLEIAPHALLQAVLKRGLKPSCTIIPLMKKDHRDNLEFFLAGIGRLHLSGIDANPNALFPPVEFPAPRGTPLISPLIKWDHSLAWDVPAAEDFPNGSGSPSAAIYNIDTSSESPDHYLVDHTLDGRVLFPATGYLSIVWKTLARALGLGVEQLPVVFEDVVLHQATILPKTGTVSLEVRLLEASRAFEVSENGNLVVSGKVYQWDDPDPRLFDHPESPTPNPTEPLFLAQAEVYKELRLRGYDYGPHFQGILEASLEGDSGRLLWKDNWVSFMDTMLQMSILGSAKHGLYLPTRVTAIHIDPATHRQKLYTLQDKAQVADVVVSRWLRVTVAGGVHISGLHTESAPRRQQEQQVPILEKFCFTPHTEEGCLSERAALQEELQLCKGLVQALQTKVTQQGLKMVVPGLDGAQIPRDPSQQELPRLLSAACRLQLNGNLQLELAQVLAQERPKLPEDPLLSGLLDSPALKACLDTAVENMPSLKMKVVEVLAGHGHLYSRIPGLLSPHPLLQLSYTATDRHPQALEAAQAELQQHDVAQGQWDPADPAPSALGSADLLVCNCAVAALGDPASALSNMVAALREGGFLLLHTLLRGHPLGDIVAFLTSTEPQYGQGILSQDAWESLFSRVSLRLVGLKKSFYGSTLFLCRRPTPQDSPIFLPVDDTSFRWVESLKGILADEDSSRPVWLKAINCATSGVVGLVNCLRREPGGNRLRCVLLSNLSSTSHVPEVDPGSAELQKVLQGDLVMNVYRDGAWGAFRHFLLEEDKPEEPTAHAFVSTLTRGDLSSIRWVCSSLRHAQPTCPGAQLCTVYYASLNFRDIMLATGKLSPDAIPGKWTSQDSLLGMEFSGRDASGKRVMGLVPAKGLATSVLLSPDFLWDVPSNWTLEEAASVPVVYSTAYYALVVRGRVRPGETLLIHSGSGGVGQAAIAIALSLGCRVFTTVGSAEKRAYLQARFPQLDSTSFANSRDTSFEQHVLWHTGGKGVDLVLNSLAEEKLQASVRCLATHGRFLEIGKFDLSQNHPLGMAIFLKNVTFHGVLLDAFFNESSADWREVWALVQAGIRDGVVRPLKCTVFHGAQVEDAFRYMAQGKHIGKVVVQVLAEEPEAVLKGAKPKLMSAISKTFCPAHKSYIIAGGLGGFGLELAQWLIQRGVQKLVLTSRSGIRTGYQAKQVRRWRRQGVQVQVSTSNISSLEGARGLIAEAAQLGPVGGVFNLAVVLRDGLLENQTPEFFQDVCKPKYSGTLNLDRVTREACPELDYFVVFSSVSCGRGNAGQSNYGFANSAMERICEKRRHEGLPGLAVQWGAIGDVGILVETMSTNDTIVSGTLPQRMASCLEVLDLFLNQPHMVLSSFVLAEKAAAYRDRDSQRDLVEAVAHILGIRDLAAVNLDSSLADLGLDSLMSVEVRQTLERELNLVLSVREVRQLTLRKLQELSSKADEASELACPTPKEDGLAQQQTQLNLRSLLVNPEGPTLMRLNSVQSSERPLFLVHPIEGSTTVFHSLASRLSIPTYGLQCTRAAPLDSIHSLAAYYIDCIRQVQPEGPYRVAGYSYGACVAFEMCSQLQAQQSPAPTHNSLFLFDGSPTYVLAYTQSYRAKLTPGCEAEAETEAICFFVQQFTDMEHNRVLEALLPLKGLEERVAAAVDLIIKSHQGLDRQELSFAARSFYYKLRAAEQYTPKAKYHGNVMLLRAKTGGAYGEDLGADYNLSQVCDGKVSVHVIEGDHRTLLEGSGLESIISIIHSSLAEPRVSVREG

CC(C)(C)c1ccccc1O
active: [12] 50 µM
not listed: [18] | [19] | [20]
inactive: all other assays above

O=C(N[C@H]1CN2CCC1CC2)c1ccc2c(c1)OCCO2
not listed: [1] | [2] | [3] | [4] | [5] | [18] | [19] | [20]
inactive: all other assays above

Cc1cc(C)cc(C)c1
not listed: [2] | [3] | [4] | [6] | [18] | [19] | [20]
inactive: all other assays above

Clc1cccc(Cl)c1Cl
active: [12] 50 µM
not listed: [1] | [2] | [3] | [4] | [5] | [18] | [19] | [20]
inactive: all other assays above

COc1ccccc1N
active: [12] 68.2 µM
not listed: [1] | [2] | [3] | [4] | [5] | [18] | [19] | [20]
inactive: all other assays above

CCC[CH2][Sn]([Cl])([Cl])[CH2]CCC
inactive: [1] | [2] | [3] | [4] | [18] | [5]

O=[N+]([O-])c1ccc(Nc2ccccc2)cc1
active: [1] 1.42 µM
inactive: [2] | [3] | [4] | [18] | [5]

O=S1OC[C@@H]2[C@H](CO1)[C@]1(Cl)C(Cl)=C(Cl)[C@@]2(Cl)C1(Cl)Cl (some centres undefined)
inactive: [2]
active: [1] 41.2 µM | [19] 50 µM | [3] 38.3 µM | [4] 16.3 µM | [5] 8.22 µM | [20] 50 µM

CCOP(=O)(OCC)OC(=CCl)c1ccc(Cl)cc1Cl
active: [1] 5.16 µM | [2] 5.28 µM | [3] 5.66 µM | [4] 5.48 µM | [5] 5.17 µM

COC(=O)Nc1cccc(OC(=O)Nc2cccc(C)c2)c1
inactive: [1] | [2] | [3] | [5]
active: [4] 19.8 µM

N#Cc1cccnc1
not listed: [1] | [2] | [3] | [4] | [5] | [18] | [19] | [20]
inactive: all other assays above

CCOP(=S)(OCC)O/N=C(\C#N)c1ccccc1
active: [2] 13.8 µM | [3] 87.8 µM | [4] 40.4 µM | [5] 50 µM
inactive: [1]

Oc1cc(Cl)c(Cl)cc1Cl
active: [12] 80.5 µM
inactive: [6] | [7] | [8] | [9] | [10] | [11] | [13] | [14] | [16] | [17]

CCOCn1c(-c2ccc(Cl)cc2)c(C#N)c(Br)c1C(F)(F)F
active: [1] 13.2 µM | [3] 7.15 µM | [18] 5.33 µM | [5] 2.1 µM
inactive: [2] | [4]

Cc1ccccc1OP(=O)(Oc1ccccc1C)Oc1ccccc1C
inactive: [1] | [19] | [2] | [3] | [4] | [5] | [20]

OC(Cc1ccccc1Cl)(Cn1[nH]cnc1=S)C1(Cl)CC1 (centres undefined)
inactive: [1] | [19] | [2] | [3] | [4] | [5] | [20]

OC(Cc1ccccc1Cl)(Cn1cncn1)C1(Cl)CC1 (centres undefined)
inactive: [1] | [4]
active: [2] 6.94 µM | [3] 6.05 µM | [18] 7.74 µM | [5] 6.41 µM
